# Compounds without any hit were thinned out: in the full panel of roughly 83,000, 20% have a hit.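 The endpoint reported here, percent growth, reads 100 for growth as untreated, 0 for no net growth and -100 for all cells dead.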 A number with no mark means an inactive call. Active and inactive are the calls of the source. Rule for the calls: active = growth percent below 10; inactive = the rest.
# Assays:
# Experiment in all cases: NCI-60 one-dose screen, 48 h (100 = growth as untreated, 0 = no growth, -100 = all killed)
# Conditions in all cases: 10 µM unless noted
# NCI-H23 lung = test system: NCI-H23 lung
# NCI-H226 lung = test system: NCI-H226 lung
# NCI-H322M lung = test system: NCI-H322M lung
# HOP-62 NSCLC = test system: HOP-62 NSCLC
# NCI-H460 lung = test system: NCI-H460 lung
# NCI-H522 lung = test system: NCI-H522 lung
# A549/ATCC NSCLC = test system: A549/ATCC NSCLC
# 786-0 renal = test system: 786-0 renal
# COLO 205 colon = test system: COLO 205 colon
# DU-145 prostate = test system: DU-145 prostate
# K-562 leukemia = test system: K-562 leukemia
# MALME-3M melanoma = test system: MALME-3M melanoma
# MDA-MB-231 breast = test system: MDA-MB-231 breast
# RXF 393 renal = test system: RXF 393 renal
# SF-268 CNS = test system: SF-268 CNS
# SF-295 CNS = test system: SF-295 CNS
# SF-539 CNS = test system: SF-539 CNS
# UACC-257 melanoma = test system: UACC-257 melanoma
# M14 melanoma = test system: M14 melanoma
# HCT-15 colon = test system: HCT-15 colon
SMILES,growth (NCI-H23 lung),growth (NCI-H226 lung),growth (NCI-H322M lung),growth (HOP-62 NSCLC),growth (NCI-H460 lung),growth (NCI-H522 lung),growth (A549/ATCC NSCLC),growth (786-0 renal),growth (COLO 205 colon),growth (DU-145 prostate),growth (K-562 leukemia),growth (MALME-3M melanoma),growth (MDA-MB-231 breast),growth (RXF 393 renal),growth (SF-268 CNS),growth (SF-295 CNS),growth (SF-539 CNS),growth (UACC-257 melanoma),growth (M14 melanoma),growth (HCT-15 colon)
CC(C)C(=O)Cc1cnccn1,93.7%,110%,103%,106%,103%,109%,96.5%,109%,113%,111%,114%,111%,119%,106%,114%,91%,105%,97.8%,112%,107%
O=C1NCN(c2ccccc2)C12CCN(CCCC(c1ccc(F)cc1)c1ccc(F)cc1)CC2,72.9%,94.1%,60.4%,82.9%,37.3%,61.2%,57.8%,49.2%,27.1%,76%,6.41% (active),39.9%,78%,39.9%,71.4%,17.1%,50.9%,-15.8% (active),9.99% (active),49.6%
COc1ccc(-c2cncn2-c2ccc(-c3nc4cc(OC)c(OC)c(OC)c4s3)cc2)cc1N,72.9%,64.5%,84.1%,101%,51.4%,46%,47.9%,55.2%,46.2%,92.6%,41%,57.9%,76.4%,75.8%,93.1%,50%,87.8%,71.6%,46.5%,42.1%
CC(=O)Oc1c(C)c(OC(C)=O)c2c(c1C(C)=O)OC1CC(=O)C(C(C)=O)=C(O)C21C (stereo not given),90.9%,104%,105%,89.2%,94.9%,91.1%,99%,94.8%,118%,112%,73.3%,96.9%,106%,132%,122%,92%,98.6%,115%,96%,94.8%
CC[C@@H]1OC(=O)[C@H](C)[C@@H](O[C@H]2C[C@@](C)(OC)[C@@H](O)[C@H](C)O2)[C@H](C)[C@@H](O[C@@H]2O[C@H](C)C[C@H](N(C)C)[C@H]2O)[C@](C)(O)C[C@@H](C)[C@@H]2N[C@@H](COCCOC)O[C@H]([C@H]2C)[C@]1(C)O,94%,110%,96%,107%,117%,98.6%,100%,95.8%,98.7%,100%,103%,99.5%,94.6%,116%,112%,110%,106%,106%,99.7%,109%
COc1ccc(Cn2cc3c(c2-c2ccccc2)CCc2cncnc2-3)cc1,69.9%,72.1%,110%,61.1%,27%,26.1%,46.6%,57.3%,45.5%,72.9%,22.1%,26.9%,50%,55.3%,63.1%,24.3%,59.7%,74.9%,24.5%,45.3%
CCN(CC)CCNc1ccc(Cl)cc1Cl,101%,108%,94.9%,95.8%,107%,98.5%,107%,104%,108%,107%,104%,106%,118%,103%,101%,109%,111%,95%,102%,107%
Cc1c(C)c(N2C(=O)C=CC2=O)c(C)c(C)c1N1C(=O)C=CC1=O,96.3%,108%,112%,91.6%,115%,-49.4% (active),89.6%,93.2%,78.7%,104%,77.8%,126%,114%,54.7%,110%,109%,114%,75.6%,86.5%,117%
